From PubChem BioAssay (EPA / NIEHS)
Where “and” joins values, the source holds several entries; their conditions need not be identical. Equal values may be shown once. Some structures have more than one record in an assay (separate samples or runs), and their calls can disagree. Calls of active or inactive are those of the source. The calls were made as follows: active = hit-call score of the fitted dose curve at least 0.9, where 1 is the maximum; inactive = score below 0.9.

Key:
[1] = read-out: Macrophage colony-stimulating factor (MCSF), CSF1 (gene 1435); assay: BSK_hDFCGF_MCSF: BioMAP Diversity Plus: hDFCGF Assay for Macrophage colony-stimulating factor (MCSF) Biomarker Activity (AID 2283060); conditions: primary human foreskin fibroblasts; actives raise or lower the signal
How it was run: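 M-CSF levels read by ELISA at 24 h post-dosing in human skin fibroblasts. Parallel cultures stained with SRB assessed cytotoxicity at the same time point; response fitted in both directions against the DMSO baseline.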

[2] = BSK_hDFCGF_SRB: Viability Assessment in the BioMAP Diversity Plus: hDFCGF Assay (AID 2283061); conditions: primary human foreskin fibroblasts;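 also: cells exposed to compound for 24 h before the read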
How it was run: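 Viability was read as total protein: after 10% TCA fixation, wells were stained with 0.1% sulforhodamine B and read at 560 nm. Primary human foreskin fibroblasts were dosed for 24 h, with bidirectional fitting versus DMSO.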

[3] = read-out: TIMP metallopeptidase inhibitor 1 (TIMP1), TIMP1 (gene 7076); assay: BSK_hDFCGF_TIMP1: BioMAP Diversity Plus: hDFCGF Assay for TIMP metallopeptidase inhibitor 1 (TIMP1) Biomarker Activity (AID 2283062); conditions: primary human foreskin fibroblasts; actives raise or lower the signal
How it was run: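 TIMP-1 measured by ELISA 24 h after chemical dosing of primary human skin fibroblasts, with gain or loss fitted relative to DMSO. Parallel SRB staining (560 nm) monitored overt cytotoxicity.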

[4] = read-out: Monokine induced gamma interferon (MIG), CXCL9 (gene 4283); assay: BSK_hDFCGF_MIG: BioMAP Diversity Plus: hDFCGF Assay for Monokine induced gamma interferon (MIG) Biomarker Activity (AID 2283063); conditions: primary human foreskin fibroblasts; actives raise or lower the signal
How it was run: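 Human primary foreskin fibroblasts in the hDFCGF system, exposed to test chemical for 24 h; MIG measured by ELISA. Bidirectional curve fitting against DMSO negative control as activity baseline.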

[5] = read-out: Matrix Metallopeptidase 1 (MMP1), MMP1 (gene 4312); assay: BSK_hDFCGF_MMP1: BioMAP Diversity Plus: hDFCGF Assay for Matrix Metallopeptidase 1 (MMP1) Biomarker Activity (AID 2283064); conditions: primary human foreskin fibroblasts; actives raise or lower the signal
How it was run: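 ELISA read-out of MMP1 from human foreskin fibroblasts (primary skin cells), 24 h post-dose. Gain or loss of signal was fitted bidirectionally versus DMSO negative control; cytotoxicity was checked by SRB in parallel cultures.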

[6] = read-out: Vascular cell adhesion molecule 1 (VCAM1), VCAM1 (gene 7412); assay: BSK_hDFCGF_VCAM1: BioMAP Diversity Plus: hDFCGF Assay for Vascular cell adhesion molecule 1 (VCAM1) Biomarker Activity (AID 2283065); conditions: primary human foreskin fibroblasts; actives raise or lower the signal;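 also: VCAM-1 protein level quantified by ELISA after 24 h chemical exposure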
How it was run: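 ELISA readout of VCAM-1 on human dermal fibroblast primary cultures, 24 h after chemical exposure. Gain or loss of signal fitted in both directions against DMSO baseline.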

[7] = read-out: Plasminogen activator inhibitor-1 (PAI1), SERPINE1 (gene 5054); assay: BSK_hDFCGF_PAI1: BioMAP Diversity Plus: hDFCGF Assay for Plasminogen activator inhibitor-1 (PAI1) Biomarker Activity (AID 2283066); conditions: primary human foreskin fibroblasts; actives raise or lower the signal
How it was run: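 PAI-1 levels in human dermal foreskin fibroblasts were quantified by ELISA 24 h after dosing, with gain or loss analysed against DMSO. Overt cytotoxicity was checked by sulforhodamine B total-protein staining in parallel cultures.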

[8] = read-out: Intercellular Adhesion Molecule 1 (ICAM1), ICAM1 (gene 3383); assay: BSK_KF3CT_ICAM1: BioMAP Diversity Plus: KF3CT Assay for Intercellular Adhesion Molecule 1 (ICAM1) Biomarker Activity (AID 2283067); conditions: primary human keratinocytes with fibroblasts; actives raise or lower the signal
How it was run: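 Cell-surface ICAM-1 was measured by ELISA 24 h after dosing primary human skin keratinocytes co-cultured with fibroblasts. Parallel SRB staining tracked overt cytotoxicity. Gain or loss of signal was fitted relative to DMSO.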

[9] = BSK_KF3CT_SRB: Viability Assessment in the BioMAP Diversity Plus: KF3CT Assay (AID 2283069); conditions: primary human keratinocytes with fibroblasts;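 also: read 24 h after compound addition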
How it was run: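 SRB read-out at 560 nm (0.1% stain, TCA-fixed cells) gauges overt cytotoxicity in a human skin keratinocyte–fibroblast co-culture 24 h post-dosing. Signal change was fitted bidirectionally relative to DMSO control.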

[10] = read-out: Interleukin-1 alpha (IL1a), IL1A (gene 3552); assay: BSK_KF3CT_IL1a: BioMAP Diversity Plus: KF3CT Assay for Interleukin-1 alpha (IL1a) Biomarker Activity (AID 2283070); conditions: primary human keratinocytes with fibroblasts; actives raise or lower the signal
How it was run: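 Primary skin co-culture (keratinocytes, foreskin fibroblasts), 24 h exposure; ELISA for IL-1a; bidirectional curve fit vs DMSO.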

[11] = read-out: TIMP metallopeptidase inhibitor 2 (TIMP2), TIMP2 (gene 7077); assay: BSK_KF3CT_TIMP2: BioMAP Diversity Plus: KF3CT Assay for TIMP metallopeptidase inhibitor 2 (TIMP2) Biomarker Activity (AID 2283071); conditions: primary human keratinocytes with fibroblasts; actives raise or lower the signal
How it was run: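 TIMP-2 measured by ELISA at 24 h in human keratinocyte/fibroblast primary co-cultures exposed to chemicals. Both increases and decreases were fitted against DMSO. Parallel cultures were stained with SRB for total protein as an overt-cytotoxicity check.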

[12] = read-out: C-C motif chemokine 2 (Homo sapiens) (UniProt P13500); assay: BSK_KF3CT_MCP1: BioMAP Diversity Plus: KF3CT Assay for Monocyte Chemoattractant Protein 1 (MCP1/CCL2) Biomarker Activity (AID 2283073); conditions: primary human keratinocytes with fibroblasts; actives raise or lower the signal
How it was run: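 ELISA read-out of MCP-1, 24 h post-dose, in primary human skin keratinocytes co-cultured with fibroblasts. Parallel SRB staining monitors cytotoxicity; changes fitted both directions relative to DMSO.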

[13] = read-out: Matrix Metallopeptidase 9 (MMP9), MMP9 (gene 4318); assay: BSK_KF3CT_MMP9: BioMAP Diversity Plus: KF3CT Assay for Matrix Metallopeptidase 9 (MMP9) Biomarker Activity (AID 2283074); conditions: primary human keratinocytes with fibroblasts; actives raise or lower the signal;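 as to AC50: MMP9 protein level quantified by ELISA in the co-culture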
How it was run: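 ELISA read-out of MMP-9 at 24 h post-dosing in a co-culture of human skin keratinocytes and foreskin fibroblasts. Gain or loss of signal was fitted in both directions against DMSO.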

[14] = read-out: urokinase plasminogen activator (uPA), PLAU (gene 5328); assay: BSK_KF3CT_uPA: BioMAP Diversity Plus: KF3CT Assay for urokinase plasminogen activator (uPA) Biomarker Activity (AID 2283075); conditions: primary human keratinocytes with fibroblasts; actives raise or lower the signal
How it was run: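 Skin co-culture (keratinocytes + foreskin fibroblasts), human primary; 24 h post-dose; uPA by ELISA; gain/loss fit vs DMSO baseline.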

CD40, CD40 (gene 958) = assay: BSK_LPS_CD40: BioMAP Diversity Plus: LPS Assay for CD40 Biomarker Activity (AID 2283076); conditions: primary human HUVEC with PBMC; actives raise or lower the signal
How it was run: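 In the LPS system of human endothelial cells with peripheral blood mononuclear cells, CD40 levels were read by ELISA 24 h post-treatment. Signal changes in either direction were fitted against the DMSO baseline, with parallel SRB protein staining.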

[15] = read-out: E-selectin (Homo sapiens) (UniProt P16581); assay: BSK_LPS_Eselectin: BioMAP Diversity Plus: LPS Assay for Eselectin Biomarker Activity (AID 2283077); conditions: primary human HUVEC with PBMC; actives raise or lower the signal
How it was run: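 E-selectin ELISA on LPS-stimulated endothelial cell/PBMC co-cultures, read 24 h post-treatment; gains and losses fitted against DMSO. Parallel SRB staining (0.1% SRB after 10% TCA fixation, 560 nm) flags overt cytotoxicity.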

[16] = read-out: Interleukin-8 (IL8), CXCL8 (gene 3576); assay: BSK_LPS_IL8: BioMAP Diversity Plus: LPS Assay for Interleukin-8 (IL8) Biomarker Activity (AID 2283078); conditions: primary human HUVEC with PBMC; actives raise or lower the signal
How it was run: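 ELISA read-out of IL-8 after 24 h chemical treatment of LPS-activated endothelial/PBMC human primary co-cultures. Changes either up or down relative to DMSO; overt cytotoxicity checked by sulforhodamine B staining in parallel wells.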

[17] = BSK_LPS_SRB: Viability Assessment in the BioMAP Diversity Plus: LPS Assay (AID 2283079); conditions: primary human HUVEC with PBMC;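 also: total protein by sulforhodamine B absorbance as a cytotoxicity measure; measured one day after compound addition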
How it was run: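 SRB viability endpoint: cells fixed with 10% TCA, stained with 0.1% SRB, read at 560 nm, 24 h post-dose. HUVEC/PBMC co-culture; signal change in either direction scored relative to DMSO.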

[18] = read-out: Interferon-gamma inducible Protein 10 (IP10), CXCL10 (gene 3627); assay: BSK_KF3CT_IP10: BioMAP Diversity Plus: KF3CT Assay for Interferon-gamma inducible Protein 10 (IP10) Biomarker Activity (AID 2283068); conditions: primary human keratinocytes with fibroblasts; actives raise or lower the signal
How it was run: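 Signal is secreted/surface IP-10 by ELISA in a human primary skin co-culture of keratinocytes and foreskin fibroblasts, taken 24 h post-dosing; DMSO served as negative control.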

[19] = read-out: Transforming growth factor beta 1 (TGFb1), TGFB1 (gene 7040); assay: BSK_KF3CT_TGFb1: BioMAP Diversity Plus: KF3CT Assay for Transforming growth factor beta 1 (TGFb1) Biomarker Activity (AID 2283072); conditions: primary human keratinocytes with fibroblasts; actives raise or lower the signal
How it was run: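 ELISA quantifies TGF-b1 at 24 h post-dose in a primary human skin co-culture of keratinocytes and fibroblasts, with gain or loss judged against DMSO. Parallel SRB total-protein staining flags overt cytotoxicity.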

Measured: AC50

Chain of E-selectin (Homo sapiens) (P16581 whole entry, looked up): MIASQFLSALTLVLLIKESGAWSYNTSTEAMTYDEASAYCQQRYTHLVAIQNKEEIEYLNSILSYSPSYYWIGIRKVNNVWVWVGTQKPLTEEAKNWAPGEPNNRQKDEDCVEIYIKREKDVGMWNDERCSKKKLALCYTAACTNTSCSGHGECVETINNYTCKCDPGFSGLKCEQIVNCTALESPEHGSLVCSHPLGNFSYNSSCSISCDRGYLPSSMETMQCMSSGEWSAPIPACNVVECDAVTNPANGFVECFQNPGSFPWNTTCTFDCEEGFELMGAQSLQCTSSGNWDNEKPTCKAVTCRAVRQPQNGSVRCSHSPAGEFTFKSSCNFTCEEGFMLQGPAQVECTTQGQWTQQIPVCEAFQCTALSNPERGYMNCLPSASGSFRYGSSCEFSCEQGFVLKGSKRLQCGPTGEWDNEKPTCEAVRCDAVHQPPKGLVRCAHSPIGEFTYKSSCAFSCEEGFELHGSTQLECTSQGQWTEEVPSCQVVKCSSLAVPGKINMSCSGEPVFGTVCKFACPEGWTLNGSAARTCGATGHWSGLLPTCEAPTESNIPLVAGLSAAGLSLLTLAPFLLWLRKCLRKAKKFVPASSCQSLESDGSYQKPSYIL

O=C(O)C(F)(F)C(F)(F)C(F)(F)C(F)(F)C(F)(F)C(F)(F)C(F)(F)C(F)(F)C(F)(F)C(F)(F)C(F)(F)C(F)(F)F
inactive: [1] | [2] | [3] | [5] | [7] | [8] | [9] | [11] | [12] | [13] | [14] | CD40, CD40 (gene 958) | [15] | [16] | [17]
active: [1] 6.46 µM | [2] 6.27 µM | [4] 2.35 µM and 1.17 µM | [5] 1.6 µM | [6] 4.75 µM and 1.14 µM | [10] 4.28 µM and 3.91 µM

CCCCC(CC)COP(=O)(O)OCC(CC)CCCC (stereo unspecified)
inactive: [3] | [4] | [8] | [9] | [14] | CD40, CD40 (gene 958) | [15] | [17]
active: [1] 33.9 µM and 31.3 µM | [2] 30.6 µM and 29.9 µM | [3] 30.8 µM | [4] 31.6 µM | [5] 12 µM and 13.7 µM | [6] 37.6 µM and 32 µM | [7] 27.5 µM and 33.5 µM | [11] 25.5 µM and 28.3 µM | [12] 31.2 µM and 20 µM | [13] 29.5 µM and 36.8 µM

FC(F)(I)C(F)(F)C(F)(F)C(F)(F)I
active: [1] 51.1 µM and 47.7 µM and 58.5 µM | [2] 46.3 µM and 52.7 µM and 54 µM | [3] 45.3 µM and 46.7 µM and 47.2 µM | [4] 50.1 µM and 46 µM and 54.4 µM | [5] 56.1 µM and 47.6 µM and 46.9 µM | [6] 50.3 µM and 57.2 µM and 46.4 µM | [7] 45.1 µM and 50.2 µM and 44.9 µM | [8] 45.5 µM and 46.4 µM and 46.6 µM | [18] 52.2 µM and 58.4 µM and 56.6 µM | [9] 52.6 µM and 51.1 µM and 58.7 µM | [11] 54.2 µM and 46.7 µM and 53.1 µM | [12] 50.9 µM and 46.8 µM and 48.7 µM | [13] 52 µM and 51.2 µM and 45.8 µM | [14] 49.5 µM and 45.8 µM and 54 µM
inactive: CD40, CD40 (gene 958) | [15] | [16] | [17]

FC(F)(F)C(F)(F)C(F)(F)C(F)(F)C(F)(F)CCI
inactive: [1] | [2] | [3] | [4] | [5] | [7] | [8] | [18] | [9] | [11] | [12] | [13] | [14] | CD40, CD40 (gene 958) | [15] | [16] | [17]
active: [1] 23.4 µM | [4] 30 µM | [5] 8.91 µM | [6] 38.6 µM and 32.6 µM

CCN(CC)c1ccc2c(C)cc(=O)oc2c1
active: [6] 30.5 µM
not listed: [10] | [16]
inactive: all other assays above
